This passage reports outcome results from PubChem BioAssay AID449764 (Southern Research Specialized Biocontainment Screening …, 2010).

Molecules are shown by their SMILES. Among all 2,300 compounds or so, about 1,700 (74%) were called active. How the calls were made is not given here. The set was probably picked from earlier hits. This is one part of the list. Where a call stands in place of a potency, no number is given. Potency and affinity values are given separately.

The nature of the test: Mycobacterium tuberculosis H37Rv growth inhibition, no glycerol, confirmatory dose response (AID 449764).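 Further: growth read after 7 days of incubation.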 The note with it: series mostly up to 100 µM.
`O=C(CCCC(=O)OCC(=O)c1cccs1)Nc1ccc(Oc2ccccc2)cc1`: the molecule was called inactive. Take `COc1ccc(N2COC3c4cccc5cccc(c45)C32)cc1` (stereo unspecified): the molecule was called inactive. On to `Brc1ccc(-c2ccc(/C=N/Nc3nncc(-c4ccccc4)n3)o2)cc1`, for which the outcome was inactive. The same measure for `Cn1nnc(NC(=S)NC(=O)c2ccc(-c3ccc(Br)cc3)o2)n1`: “inactive”; for `Cc1ccc(N/C=C2\C(=O)C3(C)CCC2C3(C)C)cc1C` (stereo unspecified): “inactive”; for `Cc1cc(C(=O)N/N=C/c2ccc(-c3ccc([N+](=O)[O-])cc3Cl)o2)n[nH]1`: “inactive”. Take `Cc1ccc(-c2cc(C(F)(F)F)n3nc(C(=O)NCCCn4ccnc4)cc3n2)cc1C`: the call was inactive. Turning to `CCOC(=O)/C(=N\Nc1ccc(Br)cc1)N1CC(C)OC(C)C1` (stereo unspecified), the result was inactive.

Regarding `C=CCn1c(=O)/c(=C/c2ccc(Cl)cc2)s/c1=C(/C#N)c1nnc2n1CCCCC2`, the molecule was called inactive. `Nc1ccc2c(c1)oc1ccccc12`: the molecule was called inactive. For the molecule `CCOC(=O)NNc1ccccc1`, the call was inactive. Take `CC1(CCc2ccccc2)NC(=S)N(c2ccc(Cl)cc2)N1` (stereo unspecified): the molecule was called inactive.

In the case of `Cn1c(=O)c2[nH]c(-c3ccc(S(=O)(=O)O)cc3)nc2n(C)c1=O`, the call was inactive. Next, `COc1ccc(NC2=C(C(C)=O)C(c3ccc4c(c3)OCO4)C(C(C)=O)C(C)(O)C2)cc1` (stereo unspecified): “inactive”.

`Nc1ccc(Oc2ccc3c(c2)OCO3)cc1`: the molecule was classed as inactive. Next, `Nc1ccc2c(c1)nnn2-c1ccccc1`: “inactive”. Next, `O=S(=O)(Nc1ccn(-c2ccccc2)n1)c1ccc(Br)cc1`: “inactive”. As to `Cc1ccc(S(=O)(=O)c2nc(Nc3nccs3)sc2Cl)cc1`, the result was inactive. Turning to `O=C(CSc1nc2cc(Cl)ccc2o1)c1cccs1`, the molecule was classed as inactive. In the case of `COC12C(COC(N)=O)C3=C(C(=O)C(C)=C(N)C3=O)N1CC1C2N1C` (stereo unspecified), the molecule was classed as inactive. Next, `Oc1ccc(Br)cc1/C=N/Nc1nc(N2CCCCC2)nc(N2CCOCC2)n1`: “inactive”. For `Nc1ccc(CCc2ccc(N)cc2)cc1`, the result was inactive.

In the case of `COc1cc(/C=N/N(C)c2ccccc2)cc(Cl)c1O`, the molecule was classed as inactive. The same measure for `COc1cc2c(-c3ccc4[nH]ccc4c3)c(-c3ccc(C#N)cc3)oc(=O)c2cc1OC`: “inactive”; for `O=C1NC(=O)/C(=C/c2ccc(-c3cccc([N+](=O)[O-])c3)o2)S1`: “inactive”; for `O=[N+]([O-])c1ccc(-c2ccc(/C=N/c3c(-c4ccco4)nc4ccccn34)o2)cc1`: “inactive”. Turning to `O=[N+]([O-])c1ccc(-c2csc(NN=C3CCCC3)n2)cc1`, the molecule was classed as inactive. Consider `Nc1c(C(=O)Nc2ccc(Br)cc2)sc2nc(-c3ccco3)ccc12`, for which the outcome was inactive. Regarding `CCCCn1cnc2cc(NCc3cccc(OC)c3O)ccc21`, the result was inactive. As for `COc1ccc(NC(C#N)c2ccc(OC)cc2)cc1` (stereo unspecified), the molecule was classed as inactive. With `Nc1ccn([C@@H]2O[C@H](CO)[C@@H](O)C2O)c(=O)n1` (stereo partly specified), the call was inactive.

For `O=C(CSCC(=O)Nc1ccc2ccccc2c1)NCc1ccccc1`, the result was inactive. Turning to `Cn1ccnc1-c1nnn(-c2ccc(Cl)c(Cl)c2)n1`, the molecule was classed as inactive. Next, `CCOc1ccc(-n2c(-c3ccc(Br)cc3)c[n+]3c2CCCCC3)cc1`: “inactive”; `c1ccc(Cn2nnc3c(N4CCc5ccccc5C4)ncnc32)cc1`: “inactive”; `Cn1c(=O)c(C(=O)COC(=O)c2cc(C(F)(F)F)nc3c(C(F)(F)F)cccc23)c(N)n(CC2CC2)c1=O`: “inactive”.

For `Cc1cc(NC(=O)c2noc3c2CCCC3)nn1Cc1ccc(Cl)cc1`, the molecule was classed as inactive. The same measure for `Cc1ccc(NC(=O)/C(Cl)=C\c2ccccc2)cc1`: “inactive”. Next, `Nc1ccc2c(c1)Cc1ccccc1-2`: “inactive”; `C/C=C(\C)C(=O)Nc1cccc(C2=NOC3(C2)C[C@H](C(N)=O)N(C(=O)c2cc([N+](=O)[O-])cc([N+](=O)[O-])c2)C3)c1` (stereo partly specified): “inactive”; `CCc1cc(C(=O)Nc2ccc(C)cc2Br)cs1`: “inactive”. As for `CC(=O)CCSc1ncnc2sc(-c3ccccc3)cc12`, the molecule was classed as inactive.

Take `O=C(CCSc1ccc(Cl)cc1)NC12CC3CC(CC(C3)C1)C2`: the result was inactive. Next, `Nc1cc(=O)[nH]c(SCc2csc(-c3ccccc3)n2)n1`: “inactive”; `CSc1ccccc1C(=O)NC1CCSc2ccccc21` (stereo unspecified): “inactive”. Next, `Cc1cccc(COc2ccccc2/C=N/Nc2ccc([N+](=O)[O-])cc2)c1`: “inactive”; `CCCn1c(O)c(N=NC(=O)c2ccco2)c2ccccc21`: “inactive”; `Cc1c(Cl)c([N+](=O)[O-])nn1Cc1ccc(C(=O)N/N=C\c2cccc(Br)c2)o1`: “inactive”. As for `CCn1nc(C)c(C(=O)Nc2cc(Oc3cc(C)cc(C)c3)cc([N+](=O)[O-])c2)c1C`, the molecule was classed as inactive. `CN1C(=O)CC(c2ccccc2)C1=O` (stereo unspecified): the molecule was called inactive. With `COc1ccc(OC)c(C(=O)NC(CC(N)=O)c2ccc(NCc3ccc(F)c(F)c3)c([N+](=O)[O-])c2)c1` (stereo unspecified), the result was inactive. As for `Nc1ccc2oc(-c3cccs3)nc2c1`, the call was inactive. The same measure for `Fc1cccc2sc(Nc3nc4cc5c(cc4s3)OCO5)nc12`: “inactive”; for `CC1=CC(=O)NP(=O)(Oc2ccc3ccccc3c2)N1` (stereo unspecified): “inactive”; for `O=C(OCCN1C(=O)c2ccccc2C1=O)c1cc2ccccc2o1`: “inactive”. The same measure for `C=CCc1cccc(CNc2cnc3ccccc3c2)c1O`: “inactive”. As for `CNc1cccccc1=S`, the molecule was classed as inactive. As for `COc1cc2cnc(-c3ccccc3)c(-c3ccc(C(F)(F)F)cc3)c2cc1OC`, the result was inactive.

On to `CCCCc1cc(=O)oc2cc(O)ccc12`, for which the molecule was classed as inactive. For `Cc1n[nH]c(=S)n1/N=C/c1cccc(OCc2ccccc2)c1`, the molecule was called inactive. For the molecule `COC(=O)c1cccc(C#CC(NP(=O)(c2ccccc2)c2ccccc2)c2ccccc2)c1` (stereo unspecified), the call was inactive.

For `COc1ccc(NC(=O)CN(C)C(=O)c2n[nH]c3ccccc23)cc1`, the outcome was inactive. Take `CCOC(=O)c1cc(-c2cccc([N+](=O)[O-])c2)on1`: the outcome was inactive. Next, `O=C(C1CCC1)N1CCN(S(=O)(=O)c2ccc(Br)cc2Cl)CC1`: “inactive”; `CCCNC(=O)NC(=O)COc1ccc2oc3ccccc3c2c1`: “inactive”; `COc1ccc(N=Cc2ccc(CNS(=O)(=O)c3ccc(Cl)cc3)o2)cc1`: “inactive”. Take `CCOC(=O)c1ccc(NC(=S)Nc2ccc3[nH]c(=O)[nH]c3c2)cc1`: the molecule was called inactive. Next, `CCCN(C(=O)CCOc1ccc(C(C)(C)C)cc1)c1c(N)n(Cc2ccccc2)c(=O)[nH]c1=O`: “inactive”; `O=C(N/N=C/c1cn(-c2ccccc2)nc1-c1cccs1)c1ccc(Cl)cc1`: “inactive”. In the case of `c1ccc(CCNc2ncnc3c2cnn3-c2ccccc2)cc1`, the molecule was classed as inactive. Consider `Nc1nc(-c2cccc(F)c2)cs1`, for which the call was inactive. `c1ccc(NNC2=NCCCCC2)cc1`: the outcome was inactive. With `Cc1ccc(CN2CCN(Cc3ccc(-n4cccn4)cc3C)CC2CCO)cc1` (stereo unspecified), the molecule was called inactive. With `C/C(=N\N(Cc1ccccc1)c1ccccc1)c1ccncc1`, the molecule was classed as inactive.

Consider `O=C(NCc1ccc2c(c1)OCO2)c1c(O)nc2sccn2c1=O`, for which the call was inactive. For `CCOC(=O)C1CCN(C(=O)c2ccc3c(c2)NC(=O)/C(=C/c2ccccc2)S3)CC1`, the result was inactive. `O=C(CCN1C(=O)/C(=C/c2ccccc2Cl)SC1=S)N1CCCC1`: the molecule was classed as inactive. For `Clc1ccc(-c2ccc(C=Nc3ccc(N4CCOCC4)cc3)o2)c(Cl)c1`, the molecule was classed as inactive. The same measure for `O=C(c1ccccc1)c1c[nH]c(C(=O)NNc2ccccc2)c1`: “inactive”; for `O=C(C[n+]1ccccc1)NNc1ccccc1`: “inactive”; for `O=C(CSc1nc(Nc2ccccc2)nc(N2CCOCC2)n1)Nc1cc(Cl)ccc1O`: “inactive”. Next, `CCOC(=O)c1cn[nH]c1N`: “inactive”; `O=C(NNc1ccc([N+](=O)[O-])cc1)c1ccco1`: “inactive”. The same measure for `CC(C)Oc1ccc(NC(=O)Oc2ccccc2)cc1`: “inactive”. For the molecule `COC(=O)C(NC(=O)c1ccc(OC)cc1)(Nc1ncc(S(=O)(=O)c2ccc([N+](=O)[O-])cc2)s1)C(F)(F)F` (stereo unspecified), the result was inactive. For `N#C/C(=C1\CCCN1)c1nc(-c2ccccc2)cs1`, the call was inactive. Next, `COC(=O)c1ccc(N/N=C/c2cc([N+](=O)[O-])cc(OC)c2O)cc1`: “inactive”; `O=C(c1ccco1)N1CCN(C(=O)C2CC(c3ccc(Cl)c(Cl)c3)=NO2)CC1` (stereo unspecified): “inactive”. `CCCSC1=C(C#N)C(c2ccc(Cl)cc2Cl)CC(=O)N1` (stereo unspecified): the molecule was called inactive.

Consider `COc1ccc(S(=O)(=O)N(C)CC(=O)NCCCn2ccnc2)cc1Cl`, for which the molecule was called inactive. Take `CC1CCC/C(=N\NC(=S)Nc2ccccc2)C1` (stereo unspecified): the outcome was inactive.

Consider `Cc1nn(-c2ccccc2)c(Cl)c1/C=N/NC(=O)c1ccc(CNc2ccccc2)o1`, for which the outcome was inactive. For `Cc1cc(/C=C(/C#N)c2cccc(F)c2)c(C)n1-c1cccnc1`, the molecule was classed as inactive. Next, `COc1ccc2[nH]c(=O)c(CNc3cccc(C)c3)cc2c1`: “inactive”; `CCOC(=O)c1ccc(NC(=O)CSc2ccc(-c3cccnc3)nn2)cc1`: “inactive”; `CC1(C)CN(c2ccccc2)N(C(=O)c2ccc(C#N)cc2)C1=O`: “inactive”. Turning to `C(=N\N1CCN(C2c3ccccc3-c3ccccc32)CC1)/c1ccccn1`, the outcome was inactive. As for `CC(=O)c1ccc2c(c1)C1C(Cl)C(Sc3ccccc3[N+](=O)[O-])CC1C(c1ccccc1)N2` (stereo unspecified), the molecule was classed as inactive. In the case of `Cc1cn(-c2ccc(Br)cc2)[nH]c1=O`, the outcome was inactive.

Turning to `Nc1cnccc1C(=O)O`, the molecule was called inactive.

As to `CC(NC(=O)c1ccccc1Br)C1CC2CCC1C2` (stereo unspecified), the call was inactive. Consider `O=C(NC1CCCCC1)C1CC(=O)N(c2cccc([N+](=O)[O-])c2)C1` (stereo unspecified), for which the molecule was called inactive. For `Nn1c(SCc2ccccc2)nc2ccccc21`, the result was inactive.

`COc1ccc(-c2oc3ncnc(NCCCN4CCOCC4)c3c2-c2ccc(OC)cc2)cc1`: the molecule was called inactive. Turning to `O=c1[nH][nH]cc1C=Nc1ccc(Oc2ccccc2)cc1`, the molecule was called inactive.

Turning to `COc1ccc(NC(=O)C2C3C=CC(O3)C2C(=O)NCc2cccnc2)cc1` (stereo unspecified), the result was inactive.

For the molecule `CC1CN(C(=S)SCC(=O)c2ccc([N+](=O)[O-])cc2)CC(C)O1` (stereo unspecified), the molecule was called inactive.

For the molecule `N#CC(c1cccc(Cl)c1)c1ccc2c(C(F)(F)F)cc(C(F)(F)F)nc2n1` (stereo unspecified), the molecule was classed as inactive. As for `CCc1n[nH]c(=S)n1/N=C/c1ccc(-c2ccc(Br)cc2)o1`, the molecule was called inactive. In the case of `CCCCOC(=O)c1ccc(NC(=S)NC(=O)c2c(Br)c(C)nn2C)cc1`, the result was inactive.

As for `CCn1c(SCC(=O)N(C)CCC#N)nc2cc(S(=O)(=O)N3CCOCC3)ccc21`, the call was inactive.
